# According to the supplement of paper PMC11417369:
# Over roughly 25,000 sequences, “ln(normalized median fluorescence intensity)” has its median near 9.7; the highest 2% begin near 11. The full list was thinned out, with the highest values kept by preference.
# System: PfAP2-HC AP2 domain (GST-tagged)
# Test: gcPBM binding intensity (ln(normalized median fluorescence intensity)); higher = stronger DNA binding
# Outline: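 Binding of GST-tagged P. falciparum DNA-binding domains, expressed in E. coli and used at about 25 μg on average, was carried out for 1 h in 1× PBS containing 1% milk, 0.2 mg/ml BSA, 0.5% salmon testes DNA and 0.03% Triton X-100. The target was an Agilent 4 × 180k array of primer-extended double-stranded 36-bp intergenic genomic probes plus negative controls, read with Alexa488 anti-GST antibody at 488 nm. Binding intensity is the highest Masliner-normalised natural-log median intensity across replicate spots of either probe orientation.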
row,Sequence,gcPBM binding intensity (ln)
1,ATATATATATATATGTGTACATATAAGATAGAAGAA [XGTACX_site3198],10.2
2,TTTTTTTTTTTGATTTGTACACAAAAAAAATATATG [XGTACX_site4547],9.42
3,TATATATAGAAACACACACACATATATATATATATT [CACACA_site4115],10.5
4,TACACATACAGACATACACACATACACATATACACA [CACACA_site6918],10.5
5,TATGTGTATTTATTTGCATGTTGGTTGTATTTTTTC [TGCATGCA_site479],10.4
6,ATGATATATAGACACACACACATATTTATATACATT [CACACA_site6404],10.9
7,TTTATTTTTATGGTCACACATATTTTTAAAACTATA [CACACA_site4372],9.77
8,CAAATACACGGACACACACACACAAAAAAAAAAAAA [CACACA_site6385],11
9,AAAATACACAGACACACACACATATAAATAAATATT [CACACA_site7871],10.8
10,AAAATACACCAACACACACACATATATATATATATT [CACACA_site4149],10.3
11,ATAGAAATATATATATGTACATATAGATAAATCTAT [XGTACX_site7833],9.75
12,ATAGCATATATTTTTTGTACATATGTTATATATATA [XGTACX_site2184],9.66
13,AATACATACAGACACACACACACATATAAATAAATA [CACACA_site7642],11.6
14,TACAGACATAGACACACACACACGCATAAAAAAAAA [CACACA_site6820],11.4
15,AGATAAAAAAAGTACACACACACATATATATATATA [CACACA_site3072],10.4
16,GAATTTCAACAAAGTAGTACATTTTATAGTAATTGG [XGTACX_site2319],9.48
17,AAGAATTATTTTTTATGTACTTATATGTCAATTTTC [XGTACX_site6676],9.68
18,AAATATGTCAAATATACACACATAATAAATATAATA [CACACA_site2310],9.99
19,AAACTTGACAGACACACACACACATATATAAAAAAA [CACACA_site757],10.4
20,ATATAAGAAATAAAGAAAAATGTGTTTTTTTTTTTT [XGTACX_negctrl_site396],9.6
21,ATAAAATGAAATATATGTACGCATCACTTGTTGAAC [XGTACX_site4530],9.72
22,TGGTAATACACATACACACACACATACACATATATA [CACACA_site7312],11.4
23,TACTTAAAAAAAAAAAAAATAAATATTATGTATTAT [CACACA_negctrl_site138],9.36
24,AAAAAAAAAAAACACACACACAAAATAAACAAACAA [CACACA_site2721],10.5
25,TCATACTGTATATTTTGTACTTATATATATATTATA [XGTACX_site6136],10
26,TTCATTTTCATATATTGTACAAAATTTTATAAGGTT [XGTACX_site4522],9.58
